The values below come from PubChem BioAssay (NCATS).

In assay [1] the target is Lysosomal acid glucosylceramidase (Homo sapiens) (UniProt P04062). The experiment in a line: Glucocerebrosidase-p2 (AID 348; in the data active means potency below about 10 µM; further: potency means the concentration at half of the fitted maximal effect). Particulars: purified GBA, blue fluorogenic substrate, 40 min. The procedure, abridged:
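Compounds titrated from 0.6 nM upwards against 0.2 nM enzyme in pH 5.9 citric acid/KH2PO4, taurocholate, tween-20; blue fluorogenic substrate 80 uM, 40 min room temperature, stopped and read Ex 365/Em 440 for AC50.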

The nature of assay [2]: AP1 Signaling Pathway (AID 357; active means well fitted curve in either direction with a large enough effect, not every such curve was filed as active;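 further: ME-180 reporter cells stimulated with EGF at its EC50 level; on the % scale 0 is the no-effect control and ±100 the full control effect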). Particulars: ME-180 AP-1-bla reporter, EGF-induced, beta-lactamase ratio, 5 h; at 7.69 µM (top of the series) unless noted. The procedure, abridged:
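Beta-lactamase reporter under AP-1 response element, ME-180 background. Stimulus: EC50 EGF. Compound exposure 5 h, 37 °C. Detection: CCF4, 2.5 h RT, 460/530 nm. Values: AC50 from titration.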

The nature of assay [3]: NFAT Signaling Pathway (AID 444; active means well fitted curve in either direction with a large enough effect, not every such curve was filed as active;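 further: carbachol stimulus at about its EC50 of 1 µM final; on the % scale 0 is the no-effect control and ±100 the full control effect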). Conditions: Jurkat NFAT-bla M1, carbachol, beta-lactamase ratio, 5 h; at 7.69 µM (top of the series) unless noted. Put shortly:
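Read-out: CCF4 FRET ratio (460 nm/530 nm) after 1 h RT dye loading, used for %activity and AC50 from titration series. Cells: Jurkat NFAT-β-lactamase/M1 line, treated with compound plus 1 uM carbachol for 5 h, 37 °C.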

A short description of assay [4]: Stat Signaling Pathway (AID 446; active means well fitted curve in either direction with a large enough effect, not every such curve was filed as active;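 further: ME-180 cervical cancer cells given 40 pM IL-6 alongside compound; SIE-controlled beta-lactamase reporter measured as 460/530 nm FRET emission ratio; on the % scale 0 is the no-effect control and ±100 the full control effect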). Conditions: ME-180 SIE beta-lactamase reporter, IL-6 stimulated, 5 h; at 7.69 µM (top of the series) unless noted. Put shortly:
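ME-180 SIE-bla cells; overnight plating; cpd + IL-6 40 pM, 5 h, 37 C; LiveBLAzer 2.5 h RT; 460/530 nm emission ratio. Normalized to 300 pM IL-6 and 125 nM JAK inhibitor controls.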

For assay [5], the target named is Glucocorticoid receptor (Homo sapiens) (UniProt P04150). Briefly: GR-GFP Redistribution (AID 450;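 active means compounds whose dose series gives a full or clear partial fitted curve of increased nuclear translocation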; further: potency means the concentration at half of the fitted maximal effect). Conditions: U2OS GR-GFP nuclear translocation, laser cytometry, 2 h.
Sequence of Glucocorticoid receptor (Homo sapiens) (P04150 whole entry, looked up, the tested form may be a part): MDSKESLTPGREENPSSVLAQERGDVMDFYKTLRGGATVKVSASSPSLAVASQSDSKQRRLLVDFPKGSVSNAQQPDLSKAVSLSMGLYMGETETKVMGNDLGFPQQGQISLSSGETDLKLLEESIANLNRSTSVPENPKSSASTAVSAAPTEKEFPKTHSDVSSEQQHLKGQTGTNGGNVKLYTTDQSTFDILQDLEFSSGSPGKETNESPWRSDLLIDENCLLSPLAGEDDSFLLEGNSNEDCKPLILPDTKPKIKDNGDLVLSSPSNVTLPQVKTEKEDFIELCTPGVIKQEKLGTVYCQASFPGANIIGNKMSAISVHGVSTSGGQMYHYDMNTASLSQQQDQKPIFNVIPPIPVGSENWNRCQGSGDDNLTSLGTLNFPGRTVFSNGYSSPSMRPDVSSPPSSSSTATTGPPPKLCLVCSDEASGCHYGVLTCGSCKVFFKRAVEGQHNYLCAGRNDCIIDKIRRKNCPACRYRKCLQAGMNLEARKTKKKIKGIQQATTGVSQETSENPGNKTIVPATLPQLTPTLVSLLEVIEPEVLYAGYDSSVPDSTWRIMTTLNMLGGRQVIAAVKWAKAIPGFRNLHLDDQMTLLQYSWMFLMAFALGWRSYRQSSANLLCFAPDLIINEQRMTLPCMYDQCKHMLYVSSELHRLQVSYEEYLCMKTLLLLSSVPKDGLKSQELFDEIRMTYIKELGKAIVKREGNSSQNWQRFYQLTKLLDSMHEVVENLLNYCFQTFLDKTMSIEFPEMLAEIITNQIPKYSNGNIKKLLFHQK
Assay [6] shares this target. Briefly: GR-EFC Redistribution (AID 451; calls by dose curve; further: potency means the concentration at half of the fitted maximal effect). Conditions: CHO-K1 GR-EFC translocation, beta-gal luminescence, 2 h. The procedure, abridged: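 Translocation of GR-ED fusion to nuclear EA restores b-gal, read by luminescence after 1 h room-temperature detection. Engineered CHO-K1 biosensor cells, 1,000/well, exposed 2 h at 37 C to titrations up to 46 uM final.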
For assay [7], the target named is Mitogen-activated protein kinase 10 (Mus musculus) (UniProt Q61831). The experiment in a line: JNK3 AlphaScreen Assay (AID 530; active means well fitted curve in either direction with a large enough effect, not every such curve was filed as active;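 further: kinase came from lysate of stimulated human HepG2 cells; signal reports phosphorylation of biotinylated GST-cJun 1-79 at Ser73 with 10 µM ATP; on the % scale 0 is the no-effect control and ±100 the full control effect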). Particulars: JNK3 lysate, c-Jun phosphorylation; series mostly up to 57.1 µM. The procedure, abridged: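 Compound titrations were preincubated 15 minutes at room temperature with substrate, antibody and pre-activated JNK3-containing HepG2 lysate. Reactions were started with 10 uM ATP and stopped with EDTA-containing bead buffer for AlphaScreen detection.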

In assay [8] the target is 3',5'-cyclic-AMP phosphodiesterase 4B (Homo sapiens) (UniProt Q07343). The experiment in a line: qHTS Assay for Inhibitors of PDE-IV (AID 607; active means well fitted activation curve with a large enough effect in the main read-out, with a control signal flat, not every such curve was filed as active; further: % of control where 0% means no effect). Particulars: HEK293 ACTOne CNG channel cells, membrane potential fluorescence; series mostly up to 22.9 µM. Put shortly: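 ACTOne HEK293 cells carry a modified cAMP-gated CNG channel and express endogenous PDE4; plated 1000 cells/well, compounds up to 22.9 uM final. Membrane-potential dye fluorescence (ex 535/em 590) was read; parental cells received 10 uM forskolin + 100 uM RO 20-1724.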
Sequence of 3',5'-cyclic-AMP phosphodiesterase 4B (Homo sapiens) (Q07343 whole entry, looked up): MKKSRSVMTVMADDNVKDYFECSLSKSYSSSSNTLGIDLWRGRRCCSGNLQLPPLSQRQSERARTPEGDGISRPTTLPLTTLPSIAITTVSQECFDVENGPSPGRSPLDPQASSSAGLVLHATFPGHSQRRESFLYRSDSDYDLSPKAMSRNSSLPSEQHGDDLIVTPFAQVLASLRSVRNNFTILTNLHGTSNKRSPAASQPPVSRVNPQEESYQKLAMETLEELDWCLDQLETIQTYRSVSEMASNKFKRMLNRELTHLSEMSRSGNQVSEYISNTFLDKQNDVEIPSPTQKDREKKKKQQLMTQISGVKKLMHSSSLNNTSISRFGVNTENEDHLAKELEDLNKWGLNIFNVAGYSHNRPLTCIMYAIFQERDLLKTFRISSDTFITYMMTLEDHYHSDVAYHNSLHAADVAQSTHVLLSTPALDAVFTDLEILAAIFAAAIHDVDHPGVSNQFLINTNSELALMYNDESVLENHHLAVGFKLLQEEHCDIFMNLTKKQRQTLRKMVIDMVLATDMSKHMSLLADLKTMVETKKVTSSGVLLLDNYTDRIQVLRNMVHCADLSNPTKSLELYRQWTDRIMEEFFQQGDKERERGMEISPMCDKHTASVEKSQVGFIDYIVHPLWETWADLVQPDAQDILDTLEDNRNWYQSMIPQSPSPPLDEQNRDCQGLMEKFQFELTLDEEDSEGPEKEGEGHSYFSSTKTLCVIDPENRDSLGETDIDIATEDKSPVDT

In assay [9] the target is Cytochrome P450 2C9 (Homo sapiens) (UniProt P11712). The experiment in a line: qHTS Assay for Inhibitors and Substrates of Cytochrome P450 2C9 (AID 883). Further: on the % scale 0 is the no-effect control and ±100 the full control effect; nearly all actives have a fitted effect of over 60% in size. Conditions: recombinant CYP2C9, luciferin-H luminescence, 60 min; series mostly up to 57.1 µM. Put shortly:
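Turnover of Luciferin-H (100uM, KM) by 10nM human CYP2C9 was measured over 60 min at 37C with NADPH regeneration; inhibitors and some substrates reduce luminescence. Data normalized to sulphaphenazole 57uM.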
On the technique in general: In qHTS, concentration-response curves come from the screen itself.

For assay [10], the target named is Dual specificity protein kinase CLK4 (Homo sapiens) (UniProt Q9HAZ1). Briefly: qHTS Assay for Inhibitors of CDC-like Kinase 4 (Kinase-Glo Assay) (AID 1770). Further: nearly all actives have a fitted effect of over 65% in size. Further: potency means the concentration at half of the fitted maximal effect. Particulars: recombinant Clk4, Kinase-Glo ATP depletion luminescence; series mostly up to 66.7 µM. The procedure, abridged: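 Recombinant human Clk4 (25 nM) phosphorylated RS repeat peptide (100 uM) with 1 uM ATP in Tris pH 7.5/MgCl2/EGTA/DTT/Triton buffer for 4.5 h at room temperature. Residual ATP was quantified by Kinase-Glo luciferase luminescence.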
Sequence of Dual specificity protein kinase CLK4 (Homo sapiens) (Q9HAZ1 whole entry, looked up): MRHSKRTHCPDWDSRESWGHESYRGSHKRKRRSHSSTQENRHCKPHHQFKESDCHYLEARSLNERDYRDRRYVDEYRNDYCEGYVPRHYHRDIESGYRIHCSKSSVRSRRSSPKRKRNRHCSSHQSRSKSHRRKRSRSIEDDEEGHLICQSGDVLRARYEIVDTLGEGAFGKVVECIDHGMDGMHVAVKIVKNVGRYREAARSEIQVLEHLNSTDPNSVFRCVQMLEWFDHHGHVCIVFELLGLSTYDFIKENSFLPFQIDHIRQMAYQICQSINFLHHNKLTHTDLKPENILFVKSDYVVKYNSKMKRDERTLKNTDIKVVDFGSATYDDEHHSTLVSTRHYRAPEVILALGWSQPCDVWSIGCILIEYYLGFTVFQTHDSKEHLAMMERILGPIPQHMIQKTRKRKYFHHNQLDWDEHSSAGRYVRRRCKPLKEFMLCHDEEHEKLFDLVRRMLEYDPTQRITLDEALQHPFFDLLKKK

Assay [11] has the same target. The experiment in a line: qHTS Assay for Inhibitors of CDC-like Kinase 4 (ADP-Glo Assay) (AID 1771). Further: nearly all actives have a fitted effect of over 70% in size. Further: potency means the concentration at half of the fitted maximal effect. Conditions: recombinant CLK4, ADP-Glo luminescence; series mostly up to 80 µM. Put shortly: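 25 nM Clk4 with 100 uM RS repeat peptide and 1 uM ATP (final) in buffer with 2 mM MgCl2, 0.5 mM EGTA, 2.5 mM DTT, 0.01% Triton X-100; 1 h at room temperature; ADP-Glo luminescence for ADP formed.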

Assay [12] has the same target. The experiment in a line: qHTS Assay for Inhibitors of CDC-like Kinase 4 (ADP-FP Assay) (AID 1795). Further: nearly all actives have a fitted effect of over 60% in size. Further: potency means the concentration at half of the fitted maximal effect. Conditions: Transcreener ADP fluorescence polarization; series mostly up to 50 µM. The procedure, abridged: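 Recombinant human Clk4 (6.25 nM) phosphorylated RS repeat peptide (100 uM) with 1 uM ATP in Tris pH 7.5/MgCl2/EGTA/DTT/Triton buffer for one hour. ADP was quantified by Transcreener competitive fluorescence polarization against an ADP calibration curve.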

Assay [13] deals with Ubiquitin carboxyl-terminal hydrolase 1 (Homo sapiens) (UniProt O94782). Briefly: Inhibitors of USP1/UAF1: Pilot qHTS (AID 504865).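 Further: rhodamine fluorescence freed from ubiquitin-rhodamine substrate followed over time; top concentration of the series differs between compounds; on the % scale 0 is the no-effect control and ±100 the full control effect; nearly all actives have a fitted effect of over 35% in size.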 Particulars: purified USP1/UAF1, Ub-rhodamine cleavage fluorescence; series mostly up to 54.9 µM. The procedure, abridged:
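USP1/UAF1 complex (1nM) preincubated with compound 15 min at room temperature, then Ub-Rho substrate (150nM final) added. Fluorescence read kinetically at 480/540 nm, 6 reads every 60 seconds. Buffer: 50mM HEPES pH 7.8, 0.5mM EDTA, 0.1 mg/ml BSA, 1mM TCEP, 0.01% Tween-20.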

Assay [14] in a line: Primary qHTS for small molecule stabilizers of the endoplasmic reticulum resident proteome: Secreted ER Calcium Modulated Protein (SERCaMP) assay (AID 1508630). Further: on the % scale 0 is the no-effect control and ±100 the full control effect. Particulars: SH-SY5Y GLuc-SERCaMP (Gaussia luciferase released on ER calcium loss) secretion, thapsigargin, luminescence; series mostly up to 38.4 µM. Put shortly: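 GLuc-SERCaMP-expressing SH-SY5Y cells, pretreated 16 h with compound, are challenged with thapsigargin to empty ER calcium stores; after 4 h, coelenterazine is added directly to the medium and luminescence is imaged.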

Assay [15] addresses Cytochrome P450 1A2 (Homo sapiens) (UniProt P05177). The experiment in a line: p450-cyp1a2 (AID 410; calls by dose curve; further: potency means the concentration at half of the fitted maximal effect). Particulars: recombinant CYP1A2, luciferin-ME demethylation, luminescence; series mostly up to 57 µM. The procedure, abridged: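 20nM CYP1A2 with 100uM Luciferin-ME (at Km) in 100mM KPO4; compound preincubated 10 min, NADPH regeneration added, 60 min at room temperature. Luciferin quantified by luminescence after detection reagent; normalized to 57 uM furafylline.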

Assay [16] in a line: qHTS Assay for Identification of Small Molecule Agonists for Hypoxia Response Element Signaling Pathway (AID 914; active means well fitted activation curve with a large enough effect in the signal ratio, with a control signal flat, not every such curve was filed as active; the % refers to the signal ratio; further: potency means the concentration at half of the fitted maximal effect; on activation: % of control where 0% means no effect). Particulars: ME-180 HRE-bla reporter, beta-lactamase ratio, CoCl2, 17 h; activation: stronger effect = higher value. Put shortly: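 ME-180 cells carrying an HRE-driven beta-lactamase reporter were treated with compounds in a titration series plus an EC50 level of CoCl2 for 17 h at 37 degrees Celsius; CCF4 readout as the 460nm/530nm ratio gave AC50 values.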

Assay [17] has as its target Cytochrome P450 3A4 (Homo sapiens) (UniProt P08684). Briefly: qHTS Assay for Activators of Cytochrome P450 3A4 (AID 885). Further: nearly all actives have a fitted effect of over 65% in size. Particulars: recombinant CYP3A4, Luciferin-PPXE luminescence, 60 min; series mostly up to 57.1 µM. Put shortly: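 20nM CYP3A4 + 25uM Luciferin-PPXE (=KM), 200mM KPO4; cpd 10 min RT; NADPH regen, 60 min RT; stop w/ detection buffer, 20 min; luminescence. Normalized to 57 uM ketoconazole.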

The structures appear in SMILES notation. A number with no mark means an inactive call. Inconclusive results are not listed. Activity calls are given as the source filed them. Unless noted, the call rests on the fitted dose curve; in most records, active means well fitted curve in the direction sought with a large enough effect; inconclusive means small, poorly fitted or top-dose-only effect, or another doubt; inactive means no such curve, though single readings can be large; an effect the other way counts as inactive or inconclusive.

Sequence of Lysosomal acid glucosylceramidase (Homo sapiens) (P04062 whole entry, looked up): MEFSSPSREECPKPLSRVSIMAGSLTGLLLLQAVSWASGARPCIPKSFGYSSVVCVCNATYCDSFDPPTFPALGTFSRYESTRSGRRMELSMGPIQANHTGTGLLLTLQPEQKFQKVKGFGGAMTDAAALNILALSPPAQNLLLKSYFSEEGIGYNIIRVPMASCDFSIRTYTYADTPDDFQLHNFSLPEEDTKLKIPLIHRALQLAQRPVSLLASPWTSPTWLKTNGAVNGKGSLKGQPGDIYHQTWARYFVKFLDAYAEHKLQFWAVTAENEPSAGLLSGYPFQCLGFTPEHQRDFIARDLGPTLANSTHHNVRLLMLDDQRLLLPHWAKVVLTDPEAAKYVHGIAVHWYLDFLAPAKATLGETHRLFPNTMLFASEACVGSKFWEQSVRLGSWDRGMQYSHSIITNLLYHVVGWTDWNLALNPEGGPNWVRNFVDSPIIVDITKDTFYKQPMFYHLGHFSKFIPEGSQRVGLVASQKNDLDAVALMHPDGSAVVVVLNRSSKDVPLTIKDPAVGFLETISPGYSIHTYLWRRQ
Sequence of Ubiquitin carboxyl-terminal hydrolase 1 (Homo sapiens) (O94782 whole entry, looked up): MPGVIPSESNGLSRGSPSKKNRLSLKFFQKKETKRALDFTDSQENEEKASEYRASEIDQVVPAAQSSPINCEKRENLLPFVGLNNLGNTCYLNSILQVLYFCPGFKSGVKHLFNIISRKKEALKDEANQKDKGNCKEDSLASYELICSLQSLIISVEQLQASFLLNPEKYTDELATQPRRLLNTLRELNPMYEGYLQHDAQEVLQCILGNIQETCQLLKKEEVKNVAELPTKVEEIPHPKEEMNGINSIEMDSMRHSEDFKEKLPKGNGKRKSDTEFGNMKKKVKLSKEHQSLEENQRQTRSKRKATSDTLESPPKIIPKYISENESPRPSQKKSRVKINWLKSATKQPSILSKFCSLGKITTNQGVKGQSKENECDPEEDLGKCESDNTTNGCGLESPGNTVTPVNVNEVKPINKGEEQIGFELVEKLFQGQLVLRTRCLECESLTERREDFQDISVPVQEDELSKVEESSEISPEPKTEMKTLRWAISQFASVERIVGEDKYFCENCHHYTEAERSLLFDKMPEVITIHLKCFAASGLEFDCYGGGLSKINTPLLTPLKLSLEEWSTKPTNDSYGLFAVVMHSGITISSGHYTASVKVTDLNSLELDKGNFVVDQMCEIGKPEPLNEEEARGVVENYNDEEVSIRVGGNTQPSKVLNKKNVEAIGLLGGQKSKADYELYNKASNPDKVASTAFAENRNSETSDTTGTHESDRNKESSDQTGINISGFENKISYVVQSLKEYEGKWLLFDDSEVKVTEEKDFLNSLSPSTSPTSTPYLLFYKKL
Sequence of Cytochrome P450 1A2 (Homo sapiens) (P05177 whole entry, looked up): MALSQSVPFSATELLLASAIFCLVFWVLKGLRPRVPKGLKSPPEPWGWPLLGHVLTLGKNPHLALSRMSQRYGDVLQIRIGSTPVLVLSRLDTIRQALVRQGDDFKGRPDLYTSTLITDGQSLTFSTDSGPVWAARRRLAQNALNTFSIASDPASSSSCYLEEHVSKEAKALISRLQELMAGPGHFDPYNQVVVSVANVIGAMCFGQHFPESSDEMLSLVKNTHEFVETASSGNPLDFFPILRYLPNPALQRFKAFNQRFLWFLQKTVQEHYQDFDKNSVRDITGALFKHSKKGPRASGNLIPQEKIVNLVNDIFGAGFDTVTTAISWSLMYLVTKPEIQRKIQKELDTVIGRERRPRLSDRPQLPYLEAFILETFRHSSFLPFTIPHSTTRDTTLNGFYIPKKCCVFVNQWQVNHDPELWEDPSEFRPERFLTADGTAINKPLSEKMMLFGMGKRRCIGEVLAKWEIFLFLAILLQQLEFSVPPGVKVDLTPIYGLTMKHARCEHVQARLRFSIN
Sequence of Cytochrome P450 2C9 (Homo sapiens) (P11712 whole entry, looked up): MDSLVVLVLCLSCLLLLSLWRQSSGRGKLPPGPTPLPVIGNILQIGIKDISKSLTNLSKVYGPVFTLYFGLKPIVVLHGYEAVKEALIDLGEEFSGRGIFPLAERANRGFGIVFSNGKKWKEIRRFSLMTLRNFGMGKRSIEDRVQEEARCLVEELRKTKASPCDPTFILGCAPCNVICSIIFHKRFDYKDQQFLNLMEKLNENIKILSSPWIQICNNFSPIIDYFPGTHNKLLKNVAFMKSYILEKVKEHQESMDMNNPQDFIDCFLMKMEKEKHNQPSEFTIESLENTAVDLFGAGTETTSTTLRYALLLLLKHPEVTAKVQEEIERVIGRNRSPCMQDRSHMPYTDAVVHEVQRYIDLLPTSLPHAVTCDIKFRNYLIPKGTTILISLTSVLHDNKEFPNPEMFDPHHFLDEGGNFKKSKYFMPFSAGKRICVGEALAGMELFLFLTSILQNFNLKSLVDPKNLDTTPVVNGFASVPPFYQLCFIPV
Sequence of Cytochrome P450 3A4 (Homo sapiens) (P08684 whole entry, looked up): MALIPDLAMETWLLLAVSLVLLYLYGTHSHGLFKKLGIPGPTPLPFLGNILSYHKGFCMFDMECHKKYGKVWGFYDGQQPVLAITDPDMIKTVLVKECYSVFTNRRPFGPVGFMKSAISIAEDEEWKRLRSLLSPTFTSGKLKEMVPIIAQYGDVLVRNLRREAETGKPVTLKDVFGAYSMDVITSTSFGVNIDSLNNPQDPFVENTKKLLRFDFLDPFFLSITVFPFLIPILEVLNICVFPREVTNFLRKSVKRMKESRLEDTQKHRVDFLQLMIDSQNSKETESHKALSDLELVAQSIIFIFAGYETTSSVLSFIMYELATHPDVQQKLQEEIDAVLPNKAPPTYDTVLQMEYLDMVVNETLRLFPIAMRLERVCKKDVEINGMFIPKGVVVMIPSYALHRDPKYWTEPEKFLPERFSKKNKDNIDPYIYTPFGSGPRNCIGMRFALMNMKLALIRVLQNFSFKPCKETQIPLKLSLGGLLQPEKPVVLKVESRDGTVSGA

As for `N#Cc1cccc(-c2nc3cnc(N4CCOCC4)nc3n(Cc3ccc(F)cc3)c2=O)c1`, the Potency was over 11.4 µM in assay [1], over 9.22 µM in assay [5] and over 46 µM in [6]. Also, the activity change, negative = inhibition is -7.31% in assay [2] and 27.2% in [3]. The activity, negative = inhibition in assay [4] is 13.2%. In addition, the Potency result in assay [7], in assay [8], in assay [9], in assay [10], in [11] and in assay [12] was “inactive” throughout. For the same compound, in assay [13], the Potency result was “inactive”. In assay [14], the result was inactive.
With `O=c1c(-c2ccc(F)cc2)nc2cnc(N3CCOCC3)nc2n1Cc1ccc(F)cc1`, the Potency in assay [1] is over 11.4 µM; in assay [15], 20 µM (active); in assay [5], over 9.22 µM; in [6], over 46 µM; in assay [16], 0.398 µM (active). In addition, the activity, negative = inhibition in assay [4] is 105% [activator] (active). Also, the Potency result in assay [7], in assay [8], in [10], in assay [11], in assay [12] and in assay [13] was “inactive” in each case. Also, the outcome in [14] was inactive.
As for `CCNc1ncc2nc(-c3ccc(F)cc3)c(=O)n(Cc3ccc(F)cc3)c2n1`, the Potency in [1] is over 11.4 µM; in assay [15], 20 µM (active); in assay [5] it was over 9.22 µM; in assay [6], over 46 µM; in assay [16], 1.58 µM (active). In addition, the activity change, negative = inhibition in assay [3] is 18.8%. The Potency entry in assay [7], in assay [8], in assay [10], in assay [11] and in [12] was “inactive” throughout. Moreover, the outcome in [14] was inactive.
Turning to `COc1ccccc1CNc1cc(-c2ccc(C(=O)N(C)C)cc2)ncn1`, the Potency was over 11.4 µM in assay [1]; 7.94 µM (active) in assay [15]; over 46 µM in [5]; over 46 µM in assay [6]; 7.08 µM (active) in assay [10]; 7.08 µM (active) in assay [11]. In addition, in [12], the Potency was 11.2 µM (active). In addition, in assay [3], the activity change, negative = inhibition is 8.83%. For the same compound, the Potency entry in assay [7], in assay [17] and in [13] was “inactive” in each case. In addition, the activation in assay [16] is 6.06%. Also, the outcome in [14] was inactive.
